The record followed here is PubChem BioAssay (NCI).

Compounds without any hit were thinned out: in the full panel of roughly 83,000, 20% have a hit.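 96-well plates, one dose, 48 hours. Percent growth reported; active if below 10.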 A number with no mark means an inactive call. Activity calls are given as the source filed them.

Common to all, as to assay: NCI-60 one-dose screen, 48 h (100 = growth as untreated, 0 = no growth, -100 = all killed)
Assay [1] concerns HCT-15 colon. To be noted: 10 µM unless noted.
In assay [2] the test system is HT29 colon. To be noted: 10 µM unless noted.
The test system of assay [3] is SNB-75 CNS. To be noted: 10 µM unless noted.
For assay [4], the system named is SNB-19 CNS. To be noted: 10 µM unless noted.
Assay [5] deals with U251 CNS. The following applies: 10 µM unless noted.
In assay [6] the test system is PC-3 prostate. The following applies: 10 µM unless noted.
For assay [7], the system named is SK-MEL-5 melanoma. To be noted: 10 µM unless noted.
Assay [8] relates to UACC-62 melanoma. To be noted: 10 µM unless noted.
In assay [9] the test system is LOX IMVI melanoma. The following applies: 10 µM unless noted.
Assay [10] has as its system SK-MEL-28 melanoma. The following applies: 10 µM unless noted.
The subject of assay [11] is SK-MEL-2 melanoma. The following applies: 10 µM unless noted.
For assay [12], the system named is EKVX NSCLC. The following applies: 10 µM unless noted.
In assay [13] the test system is SN12C renal. To be noted: 10 µM unless noted.
Assay [14] deals with UO-31 renal. To be noted: 10 µM unless noted.
Assay [15] has as its system TK-10 renal. To be noted: 10 µM unless noted.
Assay [16] concerns ACHN renal. To be noted: 10 µM unless noted.
The test system of assay [17] is CAKI-1 renal. To be noted: 10 µM unless noted.
Assay [18] relates to A498 renal. The following applies: 10 µM.
Assay [19] relates to HL-60(TB) leukemia. To be noted: 10 µM unless noted.
In assay [20] the test system is CCRF-CEM leukemia. The following applies: 10 µM unless noted.

Turning to `O=C1C(Cl)=C(N2CCOCC2)C(=O)c2ccccc21`, the growth is 71.5% in assay [1]; 116% in [2]; 102% in assay [3]; 116% in assay [4]; 67% in [5]; 71.9% in assay [6]. Moreover, the growth in assay [7] is 92%; in assay [8], 105%; in assay [9] it was 76.7%; in [10], 118%; in assay [11], 119%; in assay [12], 96.9%. Moreover, the growth in assay [13] was 105%; in [14], 51.8%; in [15], 127%; in assay [16], 78.4%; in assay [17], 6.93% (active); in assay [18] it was 93.8%. Moreover, the growth in assay [19] is -36.6% (active); in assay [20], -27.6% (active).
On to `COC(=O)N[C@H]1CCc2c(Br)c(OC)c(OC)c(OC)c2-c2ccc(SC)c(=O)cc21`, for which the growth in assay [1] was 7.69% (active); in assay [2], 12%; in assay [3], 29.1%; in assay [4], 28.2%; in assay [5] it was 21.4%; in assay [6] it was 21.7%. Moreover, the growth in assay [7] was -44.6% (active); in [8], 38.6%; in assay [9] it was 12.1%; in assay [10], 66.9%; in [11], 29.4%; in assay [12], 46%. The growth in [13] is 25.1%; in [14] it was 18.2%; in assay [15], 41.6%; in [16], 26.7%; in assay [17] it was 13.7%.
As for `CC[C@H](C)[C@H](NC(=O)[C@H]1CCCCN1C)C(=O)N(C)[C@H](C[C@@H](OC(C)=O)c1nc(C(=O)NC23CC(C(=O)OC)(C2)C3)cs1)C(C)C`, the growth was 6.1% (active) in assay [1]; -9.84% (active) in assay [2]; 15% in [3]; 29% in assay [4]; 6.7% (active) in assay [5]; 23.6% in assay [6]. For the same compound, the growth is -65.7% (active) in [7]; 44.3% in [8]; 4.9% (active) in assay [9]; 60.8% in assay [10]; 29.5% in assay [11]; 34.3% in assay [12]. The growth in assay [13] is 32.7%; in [14], 33.1%; in [15] it was 15.7%; in assay [16], 11.6%; in [17], 26.5%; in assay [18], -7.99% (active). Besides, the figures for the growth in assay [19] and in [20] were -37.2% (active) and 1.09% (active), respectively.
Regarding `COc1cc(NCCCN=C(N)N)c2ncccc2c1`, the growth in assay [1] is 98.6%; in assay [2], 83.9%; in assay [3] it was 73.4%; in [4], 81.8%; in assay [5] it was 58.5%; in assay [6], 83.7%. The growth in assay [7] was 72.1%; in assay [8] it was 90.3%; in assay [9], 104%; in assay [10], 99.6%; in assay [11] it was 27.8%; in [12], 70.6%. Further, the growth is 2.57% (active) in [13]; 89.4% in [14]; 80% in assay [15]; 100% in assay [16]; 97.9% in assay [17]; 73.6% in [18].
Turning to `C/C(=C\c1ccn(-c2ccccc2N)n1)[C@@H]1C[C@@H]2O[C@]2(C)CCC[C@H](C)[C@H](O)[C@@H](C)C(=O)C(C)(C)[C@@H](O)CC(=O)O1`, the growth in [1] was 16.6%; in assay [2], 15.1%; in [3], -4.54% (active); in [4], 29.1%; in [5], 27.2%; in assay [6] it was 14.3%. Moreover, the growth in [7] is 12.2%; in assay [8], 19.9%; in assay [9], 28.5%; in [10], 58.8%; in assay [11] it was 33.2%; in [12], 44.8%. The growth in [13] is 38%; in [14] it was 41.5%; in [15] it was 51.6%; in [16] it was 46.3%; in [17] it was 40.4%; in [18], 13%. Also, the growth is 9.72% (active) in [19] and 19.6% in assay [20].
As for `CCN(CC)CCOC(=O)C(OC(C)C)(c1ccccc1)c1ccccc1`, the growth in assay [1] was 96.4%; in [2] it was 79.7%; in assay [3] it was 88.3%; in assay [4], 96.2%; in assay [5] it was 101%; in [6], 83.7%. The growth in assay [7] is 97.6%; in [8] it was 103%; in assay [9], 96.7%; in assay [10] it was 99.6%; in assay [11], 88.2%; in assay [12] it was 93.5%. The growth in [13] is 106%; in assay [14], 79.1%; in assay [15] it was 89%; in assay [16], 104%; in assay [17] it was 87.2%; in assay [18] it was 72.6%. Also, the figures for the growth in [19] and in assay [20] were 99.6% and 102%, respectively.
As to `NC(=S)c1cn(C2OC(CO)C(O)C2O)c2ncnc(N)c12` (stereo not given), the growth in [1] was -11.2% (active); in assay [2], 2.78% (active); in assay [3], -8.8% (active); in assay [4], 9.97% (active); in assay [5], -7.25% (active); in [6], 6.45% (active). Further, the growth is -73.7% (active) in assay [7]; -77.1% (active) in assay [8]; -22.9% (active) in assay [9]; -40.3% (active) in assay [10]; -58.1% (active) in assay [11]; -4.9% (active) in assay [12]. For the same compound, the growth in [13] was -10.5% (active); in [14], -9.32% (active); in [15], -29.5% (active); in [16] it was -6.08% (active); in [17], -36.6% (active); in assay [18], -32.5% (active). Further, the results for the growth in assay [19] and in assay [20] were -72.9% (active) and -40.6% (active), respectively.
For the compound `COc1ccc(C2=CC(c3ccc(OC)c(OC)c3)c3c(c4ccccc4oc3=O)O2)cc1OC` (stereo not given), the growth in assay [1] was 13.6%; in assay [2], 3.84% (active); in assay [3], -4.06% (active); in assay [4], 17.9%; in assay [5], 24.2%; in assay [6], -18.3% (active). The growth in assay [7] is 17.1%; in assay [8], 36.8%; in assay [9], 36%; in [10] it was 50.9%; in [11], 8.03% (active); in assay [12] it was 30.4%. Moreover, the growth in assay [13] is 58.7%; in [14], 21.8%; in assay [15], 42%; in assay [16] it was 52.7%; in [17], 7.77% (active); in assay [18], -3.43% (active). Further, the growth is -59.9% (active) in [19] and -6.1% (active) in assay [20].
